Laboratory results from PubChem BioAssay AID1159580 (chemical genetic matrix, 2015).
Hit rate of the full screen: of about 5,500 compounds, about 2,000 (36%) were called active. Another 18% or so got no clear call; they are omitted. Cut-off read from the data, not from the text of the source: active = normalized growth mostly below about 0.91 (no sharp cut-off); inconclusive = no clear call, values can overlap the other calls; inactive = mostly above about 0.92. The list shows a part of the results.

Test: chemical genetic growth profiling, strain panel (AID 1159580);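 note: tested at 20 µM; growth read once vehicle control cultures reached saturation at 30 °C; 1 = growth at the plate median or of vehicle wells; lower values mean less growth of the strain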
Conditions: growth OD

Measured: normalized growth

Cc1ccc(C(=O)c2ccc(CC(=O)O)n2C)cc1
inactive: S. cerevisiae deletion strains, locus YJR075W, strain HOC1, active compounds read low 1.02 | S. cerevisiae deletion strains, locus YKL009W, strain mrt4, active compounds read low 0.958 | S. cerevisiae deletion strains, locus YKL068W, active compounds read low 0.99 | S. cerevisiae deletion strains, locus YKL085W, strain MDH1 (second series), active compounds read low 0.98 | S. cerevisiae deletion strains, locus YKL085W, strain MDH1, active compounds read low 0.98 | S. cerevisiae deletion strains, locus YKL160W, strain elf1, active compounds read low 1.01 | S. cerevisiae deletion strains, locus YKL190W, strain CNB1, active compounds read low 0.996 | S. cerevisiae deletion strains, locus YKR001C, strain vps1, active compounds read low 0.946 | S. cerevisiae deletion strains, locus YKR026C, strain gcn3, active compounds read low 1.01 | S. cerevisiae deletion strains, locus YKR091W, strain srl3, active compounds read low 1 | S. cerevisiae deletion strains, locus YLL001W, strain dnm1, active compounds read low 0.981 | S. cerevisiae deletion strains, locus YLL026W, active compounds read low 1.01 | S. cerevisiae deletion strains, locus YLL041C, strain sdh2, active compounds read low 1 | S. cerevisiae deletion strains, locus YLR027C, strain aat2, active compounds read low 1.02 | S. cerevisiae deletion strains, locus YLR039C, strain RIC1, active compounds read low 0.996 | S. cerevisiae deletion strains, locus YLR058C, strain SHM2, active compounds read low 1 | S. cerevisiae deletion strains, locus YLR102C, strain apc9, active compounds read low 0.973 | S. cerevisiae deletion strains, locus YLR113W, strain HOG1, active compounds read low 0.991 | S. cerevisiae deletion strains, locus YLR221C, strain rsa3, active compounds read low 0.971 | S. cerevisiae deletion strains, locus YLR258W, strain gsy2, active compounds read low 1.01 | S. cerevisiae deletion strains, locus YLR262C, strain YPT6 (second series), active compounds read low 0.994 | S. cerevisiae deletion strains, locus YLR262C, strain YPT6, active compounds read low 1 | S. cerevisiae deletion strains, locus YLR268W, strain sec22, active compounds read low 0.918 | S. cerevisiae deletion strains, locus YLR320W, strain mms22, active compounds read low 0.958 | S. cerevisiae deletion strains, locus YLR330W, strain CHS5, active compounds read low 1 | S. cerevisiae deletion strains, locus YLR342W, strain FKS1 (second series), active compounds read low 0.997 | S. cerevisiae deletion strains, locus YLR342W, strain FKS1, active compounds read low 1.02 | S. cerevisiae deletion strains, locus YLR357W, strain rsc2, active compounds read low 1.02 | S. cerevisiae deletion strains, locus YLR370C, strain arc18, active compounds read low 1 | S. cerevisiae deletion strains, locus YLR371W, strain rom2, active compounds read low 0.978 | S. cerevisiae deletion strains, locus YLR384C, strain iki3, active compounds read low 1.01 | S. cerevisiae deletion strains, locus YLR418C, strain cdc73, active compounds read low 0.968 | S. cerevisiae deletion strains, locus YML016C, strain PPZ1, active compounds read low 1.01 | S. cerevisiae deletion strains, locus YML032C, strain rad52, active compounds read low 0.969 | S. cerevisiae deletion strains, locus YML120C, strain ndi1, active compounds read low 0.982 | S. cerevisiae deletion strains, locus YML124C, strain tub3, active compounds read low 0.981 | S. cerevisiae deletion strains, locus YMR058W, strain fet3, active compounds read low 1.02 | S. cerevisiae deletion strains, locus YMR078C, strain ctf18, active compounds read low 0.97 | S. cerevisiae deletion strains, locus YMR125W, strain sto1, active compounds read low 1.01 | S. cerevisiae deletion strains, locus YMR129W, active compounds read low 1.02 | S. cerevisiae deletion strains, locus YMR205C, strain PFK2, active compounds read low 1.01 | S. cerevisiae deletion strains, locus YMR223W, strain ubp8, active compounds read low 0.979 | S. cerevisiae deletion strains, locus YMR231W, strain pep5, active compounds read low 1.01 | S. cerevisiae deletion strains, locus YMR307W, strain GAS1, active compounds read low 0.991 | S. cerevisiae deletion strains, locus YNL067W, strain RPL9B, active compounds read low 1 | S. cerevisiae deletion strains, locus YNL071W, strain lat1, active compounds read low 1.02 | S. cerevisiae deletion strains, locus YNL153C, strain GIM3, active compounds read low 1 | S. cerevisiae deletion strains, locus YNL183C, strain NPR1, active compounds read low 0.928 | S. cerevisiae deletion strains, locus YNL209W, strain ssb2, active compounds read low 1.02 | S. cerevisiae deletion strains, locus YNL233W, strain BNI4, active compounds read low 1 | S. cerevisiae deletion strains, locus YNL248C, strain rpa49, active compounds read low 1.02 | S. cerevisiae deletion strains, locus YNL250W, strain rad50, active compounds read low 0.987 | S. cerevisiae deletion strains, locus YNL271C, strain bni1, active compounds read low 0.968 | S. cerevisiae deletion strains, locus YNL298W, strain CLA4, active compounds read low 0.95 | S. cerevisiae deletion strains, locus YNL307C, strain MCK1, active compounds read low 0.956 | S. cerevisiae deletion strains, locus YNL322C, strain KRE1 (second series), active compounds read low 1.03 | S. cerevisiae deletion strains, locus YNL322C, strain KRE1, active compounds read low 1 | S. cerevisiae deletion strains, locus YNR049C, strain mso1, active compounds read low 1 | S. cerevisiae deletion strains, locus YNR052C, strain pop2, active compounds read low 0.978 | S. cerevisiae deletion strains, locus YOL006C, strain TOP1, active compounds read low 0.969 | S. cerevisiae deletion strains, locus YOL012C, strain htz1 0.918 | S. cerevisiae deletion strains, locus YOL147C, strain pex11, active compounds read low 0.974 | S. cerevisiae deletion strains, locus YOR001W, strain rrp6, active compounds read low 0.975 | S. cerevisiae deletion strains, locus YOR061W, strain CKA2, active compounds read low 1 | S. cerevisiae deletion strains, locus YOR069W, strain VPS5, active compounds read low 0.997 | S. cerevisiae deletion strains, locus YOR070C, strain gyp1, active compounds read low 1.02 | S. cerevisiae deletion strains, locus YOR080W, strain dia2, active compounds read low 1.02 | S. cerevisiae deletion strains, locus YOR083W, strain WHI5, active compounds read low 0.974 | S. cerevisiae deletion strains, locus YOR106W, strain vam3, active compounds read low 1.04 | S. cerevisiae deletion strains, locus YOR136W, strain idh2, active compounds read low 0.989 | S. cerevisiae deletion strains, locus YOR144C, strain elg1, active compounds read low 0.979 | S. cerevisiae deletion strains, locus YOR184W, strain ser1, active compounds read low 0.956 | S. cerevisiae deletion strains, locus YOR231W, strain MKK1, active compounds read low 0.987 | S. cerevisiae deletion strains, locus YOR265W, strain rbl2, active compounds read low 1.01 | S. cerevisiae deletion strains, locus YOR270C, strain vph1, active compounds read low 0.934 | S. cerevisiae deletion strains, locus YOR290C, strain snf2, active compounds read low 1.01 | S. cerevisiae deletion strains, locus YOR316C, strain cot1, active compounds read low 0.974 | S. cerevisiae deletion strains, locus YPL051W, strain arl3, active compounds read low 1.01 | S. cerevisiae deletion strains, locus YPL055C, strain LGE1, active compounds read low 1.02 | S. cerevisiae deletion strains, locus YPL078C, strain atp4, active compounds read low 0.995 | S. cerevisiae deletion strains, locus YPL106C, strain sse1, active compounds read low 1.03 | S. cerevisiae deletion strains, locus YPL240C, strain hsp82, active compounds read low 1.03 | S. cerevisiae deletion strains, locus YPL241C, strain CIN2, active compounds read low 1 | S. cerevisiae deletion strains, locus YPL256C, strain CLN2, active compounds read low 0.969 | S. cerevisiae deletion strains, locus YPR119W, strain clb2, active compounds read low 0.975 | S. cerevisiae deletion strains, locus YPR141C, strain kar3, active compounds read low 0.985 | S. cerevisiae deletion strains, locus YPR163C, strain tif3, active compounds read low 0.984 | S. cerevisiae deletion strains, locus YPR167C, strain met16, active compounds read low 0.973 | S. cerevisiae deletion strains, strain wtn01, active compounds read low 0.973 | S. cerevisiae strains, strain wild type, active compounds read low 1
